Bioassay records as filed in PubChem.
The entries come from a sample that favours hits as a whole.
STK33 kin inh: blocks human STK33 kinase activity. Q9BYT3. ADP-Glo luminescence, MBP substrate. inhibition, % at 12.5 µM. actives 0.44% (n = 27,000); in the data active = inhibition above about 20%
Target sequence (Q9BYT3 whole entry, looked up): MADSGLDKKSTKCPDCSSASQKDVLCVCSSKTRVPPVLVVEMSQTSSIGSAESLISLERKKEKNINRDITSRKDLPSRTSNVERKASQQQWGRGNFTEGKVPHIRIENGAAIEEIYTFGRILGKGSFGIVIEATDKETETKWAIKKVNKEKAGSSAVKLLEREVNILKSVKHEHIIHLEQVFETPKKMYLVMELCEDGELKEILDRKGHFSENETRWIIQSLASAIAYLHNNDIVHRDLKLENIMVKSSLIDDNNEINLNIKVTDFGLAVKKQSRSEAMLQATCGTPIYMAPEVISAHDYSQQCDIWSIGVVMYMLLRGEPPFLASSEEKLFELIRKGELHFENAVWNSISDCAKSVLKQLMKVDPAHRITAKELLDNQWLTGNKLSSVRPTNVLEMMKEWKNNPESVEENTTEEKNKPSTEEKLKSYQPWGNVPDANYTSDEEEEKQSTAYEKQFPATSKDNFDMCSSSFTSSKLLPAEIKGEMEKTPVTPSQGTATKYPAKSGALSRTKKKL
NOMO-1 viab: STK33 inhibitor candidate reducing NOMO-1 cell viability; NOMO-1 AML viability, CellTiter-Glo luminescence, 72 h; inhibition, % (concentration not given with the values); actives 7.5% (n = 37,000); AID 2330; in the data active = inhibition above about 80%
PD-1 reverse act: activators reversing PD-1 mediated T-cell inhibition; primary human CD4 T cells, PD-L1 beads, CellTiter-Glo 96 h; activation, % (no concentration beside the values); 29,000 tested, under 10 active; AID 2316; call rule not given here;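 note: 0% = median vehicle wells and 100% = positive control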
Starred values were filed as active, the others as inactive.

For CCOc1ccc(NC(=O)C(C)Sc2nc3ccc(F)cc3[nH]2)cc1 (stereo unspecified) the results were STK33 kin inh 0.0 and NOMO-1 viab 24.6.
Screening CCOC(=O)C1=C(C)NC(C)=C(C(=O)OC)C1c1cccc(Cl)c1Cl (stereo unspecified) returned STK33 kin inh -12.6 and NOMO-1 viab 27.2.
COc1ccc(S(=O)(=O)N(C)CC(=O)Nc2cc(C)ccc2C)cc1C was read as STK33 kin inh -5.4, NOMO-1 viab 33.4 and PD-1 reverse act -1.4.
Screening C[C@@H]1CN([C@H](C)CO)C(=O)Cc2cc(NC(=O)Nc3ccc(C(F)(F)F)cc3)ccc2O[C@@H]1CN(C)S(C)(=O)=O returned STK33 kin inh 0.3, NOMO-1 viab 86.3* and PD-1 reverse act -1.9.
c1ccc2c(c1)oc1c(N3CCCCC3)ncnc12 was read as NOMO-1 viab inconclusive and PD-1 reverse act 0.4.
Cc1ccc(S(=O)(=O)N(C)C[C@H]2Oc3ccc(NC(=O)Nc4ccc(C(F)(F)F)cc4)cc3CC(=O)N([C@@H](C)CO)C[C@H]2C)cc1 was read as STK33 kin inh 1.6, NOMO-1 viab 110.5* and PD-1 reverse act -4.2.
`O=C(COc1ccc(Br)cc1)Nc1cccc(-c2nc3ncccc3o2)c1` gave STK33 kin inh 8.6, NOMO-1 viab 15.2 and PD-1 reverse act -0.7.
`CCN(CC)CCNc1ncnc2c1sc1nc(N3CCCC3)c3c(c12)CC(C)(C)OC3` gave STK33 kin inh 0.1, NOMO-1 viab 113.3* and PD-1 reverse act -10.2.
Screening C[C@H](CO)N1C[C@H](C)[C@H](CN(C)C)Oc2ccc(NC(=O)Nc3ccc(C(F)(F)F)cc3)cc2CC1=O returned STK33 kin inh 2.3 and NOMO-1 viab 41.4.
`C[C@H](CO)N1C[C@H](C)[C@H](CN(C)Cc2ccc(Cl)c(Cl)c2)Oc2ccc(NC(=O)C3CCCCC3)cc2C1=O` gave STK33 kin inh -0.1, NOMO-1 viab 36.5 and PD-1 reverse act -2.2.
C[C@@H]1CN([C@H](C)CO)C(=O)Cc2cc(NC(=O)CCCCCC(=O)Nc3ccccc3N)ccc2O[C@H]1CN(C)Cc1ccc(-c2ccccc2)cc1 was read as NOMO-1 viab 139.5* and PD-1 reverse act -0.3.
COc1cc(Cc2nccc3cc(OC)c(OC)cc23)c(NC(=O)c2cc(F)c(F)cc2Cl)cc1OC was read as STK33 kin inh -0.2, NOMO-1 viab 15.8 and PD-1 reverse act 0.2.
For COc1cc([C@@H]2c3cc4c(cc3[C@H](O)[C@H]3COC(=O)[C@@H]23)OCO4)cc(OC)c1OC the results were STK33 kin inh 2.8 and NOMO-1 viab 107.8*.
`O=C(O)CCSc1nc(-c2ccccc2)c(-c2ccccc2)[nH]1` gave STK33 kin inh 0.3 and NOMO-1 viab -7.1.
For Cc1cc(C)c(NC(=O)CSc2nc3c(c(-c4ccco4)c2C#N)CCCC3)c(C)c1 the results were STK33 kin inh 1.9, NOMO-1 viab inconclusive and PD-1 reverse act -4.2.
COc1ccc(C(=O)c2oc3ccccc3c2NC(=O)COc2ccc(C)cc2)cc1 was read as STK33 kin inh 0.0, NOMO-1 viab 2.6 and PD-1 reverse act 2.8.
For COc1cc(OC)c(C2=NOC(C(=O)NCc3ccco3)C2)cc1Cl (stereo unspecified) the results were STK33 kin inh -3.0, NOMO-1 viab 128.7* and PD-1 reverse act 1.2.
`O=S(=O)(NCCNC/C=C/c1ccc(Br)cc1)c1cccc2cnccc12` gave STK33 kin inh 78.8*, NOMO-1 viab 57.8 and PD-1 reverse act -2.9.
CCCCCC(=O)Cc1cc(O)c(O)c2c1C(=O)Oc1cc(O)c(C(=O)O)c(CCCCC)c1O2 was read as STK33 kin inh -9.5, NOMO-1 viab 107.7* and PD-1 reverse act -9.8.
C[C@H]1CN([C@@H](C)CO)C(=O)c2cccc(NC(=O)c3nc4ccccc4s3)c2O[C@H]1CN(C)CC1CCCCC1 was read as NOMO-1 viab 50.4 and PD-1 reverse act -2.2.
`C[C@@H]1CCCCO[C@H](CN(C)C(=O)Nc2cccc3ccccc23)[C@@H](C)CN([C@H](C)CO)C(=O)c2cc(NS(=O)(=O)c3ccccc3)ccc2O1` gave STK33 kin inh -0.7, NOMO-1 viab 41.4 and PD-1 reverse act 0.0.
Screening CC1=CC(C)(C)N(Cc2ccccc2)c2ccccc21 returned NOMO-1 viab 59.3 and PD-1 reverse act -0.7.
`COc1ccc(S(=O)(=O)Nc2ccc(Br)c3cccnc23)c([N+](=O)[O-])c1` gave STK33 kin inh -2.2, NOMO-1 viab 127.9* and PD-1 reverse act -8.5.
For CCOC(=O)c1ccc(N=C(N)SCc2ccc(Cl)cc2)cc1 the results were NOMO-1 viab 20.8 and PD-1 reverse act 1.0.
Cc1ccnc(NC(c2ccsc2)c2ccc3ccc(C)nc3c2O)c1 (stereo unspecified) was read as STK33 kin inh 2.8, NOMO-1 viab 89.1* and PD-1 reverse act -17.2.
`O=C(NCc1ccccn1)c1cccnc1SCCS(=O)(=O)c1ccc(C(F)(F)F)cn1` gave NOMO-1 viab 37.9 and PD-1 reverse act -13.1.
For Cc1cc(CNC(=S)Nc2cccc([N+](=O)[O-])c2)nn1C the results were STK33 kin inh -0.3, NOMO-1 viab 47.0 and PD-1 reverse act 0.2.
`CC(C)NC(=O)N(C)C[C@@H]1Oc2c(NC(=O)Nc3ccc(C(F)(F)F)cc3)cccc2C(=O)N([C@@H](C)CO)C[C@@H]1C` gave NOMO-1 viab 66.8 and PD-1 reverse act -0.8.
For Cc1c(C#N)c(Sc2ccccc2Cl)nc2ccccc12 the results were STK33 kin inh 0.6, NOMO-1 viab 0.7 and PD-1 reverse act 6.5.
COc1ccc(-c2nnc(SCC(=O)Nc3cccc(F)c3)n2C)cc1 was read as STK33 kin inh 1.5, NOMO-1 viab -5.7 and PD-1 reverse act 1.2.
`CC(=O)O[C@@](C)(C(=O)/C=C/C(C)(C)O)[C@H]1[C@H](O)C[C@@]2(C)[C@@H]3CC=C4[C@@H](C=C(O[C@@H]5O[C@H](CO)[C@@H](O)[C@H](O)[C@H]5O[C@@H]5O[C@@H](C)[C@H](O)[C@@H](O)[C@H]5O)C(=O)C4(C)C)[C@]3(C)C(=O)C[C@]12C` gave STK33 kin inh -2.6.
C[C@H](CO)N1C[C@H](C)[C@H](CN(C)Cc2ccc(Cl)c(Cl)c2)Oc2ccc(NC(=O)Nc3cccc4ccccc34)cc2CC1=O was read as STK33 kin inh 0.6, NOMO-1 viab 40.1 and PD-1 reverse act 0.1.
For O=C1CC(c2cccs2)Cc2nc(NCCN3CCOCC3)ncc21 (stereo unspecified) the results were STK33 kin inh -8.2 and NOMO-1 viab 5.5.
For COC(=O)c1ccc(C)c(NC(=O)CN(c2cc(Cl)c(Cl)cc2Cl)S(C)(=O)=O)c1 the results were STK33 kin inh 2.0 and NOMO-1 viab 96.1*.
`COc1ccc(CN(C)C[C@H]2Oc3ccc(NS(=O)(=O)c4ccc(F)cc4)cc3CC(=O)N([C@H](C)CO)C[C@H]2C)cc1` gave STK33 kin inh -3.3, NOMO-1 viab 18.3 and PD-1 reverse act 0.8.
For CCOC(=O)CCS(=O)(=O)c1nc(-c2ccccc2)cc(C(F)(F)F)n1 the results were STK33 kin inh 1.0, NOMO-1 viab 114.8* and PD-1 reverse act -15.7.
C[C@H](CO)N1C[C@H](C)[C@H](CN(C)Cc2ccc(C(F)(F)F)cc2)Oc2ccc(NC(=O)Nc3ccccc3)cc2C1=O was read as NOMO-1 viab 15.4.
`COC(=O)c1ccc(C(=O)OC)c(NC(=O)CSc2nc(C)cc(C)n2)c1` gave STK33 kin inh 1.4, NOMO-1 viab 13.7 and PD-1 reverse act 0.6.
